Reference: PubChem BioAssay AID588342 (National Center for Advancing Translational Sciences (NCATS), 2011)
Screen size: about 360,000 compounds; about 25,000 (6.9%) were called active. Where a call stands in place of a potency, no number is given. About 9% were inconclusive and are not listed. The call rests on the fitted dose curve; in most records, active means well fitted inhibition curve with a large enough effect; inconclusive means small, poorly fitted or top-dose-only effect; inactive means flat fitted curve, though single readings scatter. The full list was thinned out, with actives kept by preference.

These compounds were tested against Luciferin 4-monooxygenase (Photinus pyralis) (UniProt P08659) (assay: qHTS profiling assay for firefly luciferase inhibitor/activator using purifed enzyme and Km concentrations of substrates (counterscreen for miR-21 project)). Conditions: purified FLuc, luminescence inhibition; series mostly up to 57.5 µM.
Luciferin 4-monooxygenase (Photinus pyralis), sequence (P08659 whole entry, looked up): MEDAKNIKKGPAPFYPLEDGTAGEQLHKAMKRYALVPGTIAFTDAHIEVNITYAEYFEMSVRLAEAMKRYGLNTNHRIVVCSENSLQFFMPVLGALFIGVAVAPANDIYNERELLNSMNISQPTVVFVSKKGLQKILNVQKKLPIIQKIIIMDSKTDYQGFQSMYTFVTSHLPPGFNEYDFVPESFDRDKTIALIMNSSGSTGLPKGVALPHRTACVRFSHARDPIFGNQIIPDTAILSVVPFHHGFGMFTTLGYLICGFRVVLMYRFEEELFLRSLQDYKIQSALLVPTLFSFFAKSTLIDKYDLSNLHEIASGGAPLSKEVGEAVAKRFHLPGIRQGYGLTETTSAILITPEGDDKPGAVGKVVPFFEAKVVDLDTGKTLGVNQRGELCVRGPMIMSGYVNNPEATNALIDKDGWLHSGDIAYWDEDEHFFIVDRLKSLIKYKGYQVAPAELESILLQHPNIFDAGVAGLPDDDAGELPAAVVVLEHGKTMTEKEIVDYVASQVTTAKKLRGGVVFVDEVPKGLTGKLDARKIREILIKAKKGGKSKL
How it was run: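 Biochemical qHTS of compounds, final roughly 60 µM downward over six points, against 10 nM purified firefly luciferase using Km concentrations of substrates (10 uM D-luciferin, 10 uM ATP) in Tris acetate pH 7.5 buffer; luminescence output.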
Further: nearly all actives have a fitted effect of over 55% in size.
Potency means the concentration at half of the fitted maximal effect.

Row | SMILES | Potency
1 | CCc1cccc(CC)c1NC(=O)COc1ccccc1C(=O)c1cc(C#N)c(=O)n(C2CCCCC2)c1 | inactive
2 | C[C@@H](NC(=O)c1nc[nH]c1C(=O)N1CCN(C(=O)OC(C)(C)C)CC1)c1ccccc1 | inactive
3 | O=C(CC1CCCCC1)NCc1ccccc1 | inactive
4 | COc1ccc(C(=O)N2CCCN(C)CC2)c(OC)c1 | inactive
5 | COc1ccc(CNC(=O)CSc2nc3ccccc3nc2Cc2ccccc2)cc1 | inactive
6 | COc1ccc(C(=O)COC(=O)CCCC(=O)Nc2cc(C(F)(F)F)ccc2Cl)cc1 | 2.13 µM (active)
7 | Cc1ccc(-n2c(C)cc(C(=O)CN3C(=O)C(=O)N(C4CCCC4)C3=O)c2C)cc1 | inactive
8 | O=C(CN1C2CCC1CC(NC(=O)C1CC1)C2)NCc1ccccc1 (stereo not given) | inactive
9 | COc1ccc(NS(=O)(=O)c2ccc(C)c(C(=O)NNC(=O)c3csc(N4CCOCC4)n3)c2)cc1 | inactive
10 | Cc1cc(NC(=O)c2ccccc2C)no1 | 15.1 µM (active)
11 | CCc1ccccc1NC(=O)c1cc(-c2ccc3c(c2)OCO3)on1 | inactive
12 | Cc1onc(-c2ccccc2)c1C(=O)N1CCN(S(=O)(=O)c2ccccc2C(F)(F)F)CC1 | inactive
13 | O=C(Nc1cccnc1Cl)c1cc(-c2cccc(Cl)c2)on1 | inactive
14 | CSCCC(NC(=O)c1ccccc1)C(=O)N1CCN(Cc2ccc(Cl)cc2)CC1 (stereo not given) | inactive
15 | O=C(/C=C/c1cccs1)NCc1cccnc1 | inactive
16 | CCOc1c(CNCc2ccc(C(=O)O)cc2)cccc1OC | inactive
17 | CC1(C)O[C@@H]2[C@H](O1)[C@@H](COS(=O)(=O)O)O[C@H]2n1ccc(=O)[nH]c1=O | inactive
18 | C=CCC(NC(=O)Cc1ccccc1)C(=O)NCCC (stereo not given) | inactive
19 | CCCCN(CC)CCCNC(=O)c1nn(C)c2c1CSc1ccccc1-2 | inactive
20 | CCc1ccccc1NC(=O)CSc1nnc(-c2ccccc2)c(-c2ccccc2)n1 | inactive
21 | COCCNC(=S)N1CCC(NC(=O)C23CC4CC(CC(C4)C2)C3)CC1 | inactive
22 | CC(C)N1CCC(NC(=O)Nc2ccccc2)CC1 | inactive
23 | COc1ccc(OC)c(C(O)c2nc3ccccc3n2C)c1 (stereo not given) | inactive
24 | CCC(=O)Nc1c(C)n[nH]c1C | inactive
25 | CC1CC(C)CN(CCC(=O)Nc2ccc3c(c2)CCC3)C1 (stereo not given) | inactive
26 | COc1ccc(CNc2nc(-c3ccccc3)nn2C(=O)c2ccccc2OC)cc1 | inactive
27 | Cc1cc2cc3c(N)[nH]nc3nc2cc1C | 4.78 µM (active)
28 | COc1ccc(C(=O)NC2=NCCS2)c(OC)c1 | 6.01 µM (active)

Row | SMILES | Potency
29 | Cc1ccc(NC(=O)C(C)Sc2nnc(C3CC3)n2C2CC2)cc1S(=O)(=O)N1CCOCC1 (stereo not given) | inactive
30 | O=C(CSc1nc(-c2ccccc2)cs1)Nc1cccc([N+](=O)[O-])c1 | 10.7 µM (active)
31 | Cc1ccc(CSc2nc(-c3ccccc3)c(C#N)c(=O)[nH]2)cc1 | inactive
32 | CN(c1ccccc1)c1ccc(/C=c2\s/c(=C(/C#N)C(=O)C(C)(C)C)n(Cc3ccco3)c2=O)cc1 | 15.1 µM (active)
33 | Cc1ccc(-n2c(C)nnc2SCC(=O)NC2CC2)cc1 | inactive
34 | COC(=O)C1C(=O)c2c([nH]c(C(=O)OCCSC)c2C)CC1C (stereo not given) | 7.57 µM (active)
35 | NNC(=O)c1ccc(Cl)cc1Cl | inactive
36 | O=C(CSc1nc2ccccc2c(=O)n1-c1ccc(F)cc1)NC1CC1 | inactive
37 | Cc1nonc1C1CCCN1C(=O)c1cc(COc2cccc(C(F)(F)F)c2)on1 (stereo not given) | inactive
38 | Cc1cccc(N(C(=O)Cc2cccs2)C(C(=O)NCc2ccco2)c2ccncc2)c1 (stereo not given) | inactive
39 | CCOc1ccc(-c2nonc2NC(=O)c2oc3ccc(C)cc3c2C)cc1OCC | inactive
40 | COc1ccc(/C=C/C(=O)Nc2ccc3c(c2)OCCO3)cc1OC | 23.9 µM (active)
41 | O=C(NC1CC(=O)N(c2ccc(F)cc2)C1)C1CCCCC1 (stereo not given) | inactive
42 | Cn1nc(-c2ccccc2)c2cc([N+](=O)[O-])ccc21 | inactive
43 | O=C(O)CC/C(=C\c1cc2c(cc1Br)OCO2)c1nc2ccccc2s1 | inactive
44 | Cc1ccc(NC(=S)Nc2ncccc2C)c(C)c1 | 6.75 µM (active)
45 | O=C(/C=C/c1ccc(Cl)cc1)NCCCn1ccnc1 | inactive
46 | CC1=C(C(=O)OCc2ccc(C)cc2)C(c2c(Cl)cccc2Cl)CC(=O)N1 (stereo not given) | inactive
47 | Cc1ccc(C)c(N2CCN(CCCNC(=O)Nc3ccc(Cl)cc3)CC2)c1 | inactive
48 | COc1cc(/C=C(/NC(=O)c2ccccc2)C(=O)Nc2cccc(O)c2)c([N+](=O)[O-])cc1OC | inactive
49 | CCCCN=C1C([N+](=O)[O-])=CC=C2C1=NC1(CCCCC1)N2O | inactive
50 | O=C(N/N=C/c1cccc(OCc2ccccc2)c1)c1ccc(Br)o1 | 21.3 µM (active)
51 | COc1ccc(-n2c(-c3ccc(OC)c(OC)c3)n[nH]c2=S)cc1 | inactive
52 | FC(F)(F)c1cnc(Oc2ccccc2-c2nnc(-c3ccc(Cl)cc3)o2)c(Cl)c1 | inactive
53 | Cc1ccc(-n2nc(C)c3c(C)cc(=O)n(CC(=O)Nc4ccc(C(C)C)cc4)c32)cc1 | inactive
54 | CSc1nc(-c2ccccc2Cl)nc2c1Cc1c(CO)cnc(C)c1O2 | inactive
55 | Fc1ccc(CSc2nnc(-c3cc4c(s3)-c3ccccc3CC4)o2)cc1 | inactive
